Assay results: PubChem BioAssay AID1861 (The Scripps Research Institute Molecular Screening Center, 2009)
Screen size: about 290,000 compounds; about 3,100 (1.1%) were called active. Only a selection was taken, and actives are over-represented in it overall. A number with no mark means an inactive call. No stated cut-off is given here; in the data, active means inhibition above about 16% (passing the limit was not always enough); inactive means the rest.

The molecules below were run against Neuropeptides B/W receptor type 1 (Homo sapiens) (UniProt P48145) (assay: GPR7 receptor antagonists, primary screen, cell-based, fluorescence, single concentration (AID 1861;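 further: cells stimulated with the agonist NPW; 0% = agonist with vehicle and 100% = vehicle without agonist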)). Settings: GPR7-expressing cells, fluorescence antagonist assay; at 4.4 µM; stronger effect = higher value.
Sequence of Neuropeptides B/W receptor type 1 (Homo sapiens) (P48145 whole entry, looked up): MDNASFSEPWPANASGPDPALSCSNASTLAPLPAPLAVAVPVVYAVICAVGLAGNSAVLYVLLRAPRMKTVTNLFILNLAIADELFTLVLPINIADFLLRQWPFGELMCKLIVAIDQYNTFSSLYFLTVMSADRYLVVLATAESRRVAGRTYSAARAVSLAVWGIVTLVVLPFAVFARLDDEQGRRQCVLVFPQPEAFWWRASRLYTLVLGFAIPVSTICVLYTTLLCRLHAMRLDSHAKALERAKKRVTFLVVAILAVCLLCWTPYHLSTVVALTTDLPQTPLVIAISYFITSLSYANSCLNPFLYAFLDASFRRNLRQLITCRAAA

Compound	inhibition
CCOC(=O)C1(Cc2ccc(Cl)cc2)CCN(C(C)CCn2cccn2)CC1 (stereo not given)	37.6% (active)
CCC(C)n1c(O)c(/C=N/Nc2nc3c(c(=O)n(C)c(=O)n3C)n2C)c(=O)[nH]c1=S (stereo not given)	-8.09%
CCN1CCN(Cc2cc(OC)c3c(c2)OCO3)CC1	-5.46%
COc1cc2nc(N3CCN(C(=O)[C@@H]4CCCO4)CC3)nc(N)c2cc1OC	-11.2%
COc1ccc(CNCCc2c[nH]c3ccccc23)cc1OC	3.96%
CSc1ccc(C(=O)C2CCCN(Cc3ccn[nH]3)C2)cc1 (stereo not given)	5.68%
CCOC(=O)C1(CCc2ccccc2)CCN(Cc2ccco2)CC1	-1.12%
CN1CCC(OC(=O)c2cccc(F)c2)CC1	1.33%
COc1ccc(CNCCc2ccc3c(c2)OCO3)c(OC)c1OC	18.9%
Cc1c(Oc2cc(NN3CCCCC3)c([N+](=O)[O-])cc2[N+](=O)[O-])cccc1[N+](=O)[O-]	-6.67%
Cc1ccnc(-n2c(C)cc(/C=C3\C(=O)NC(=S)N(C)C3=O)c2C)c1	-2.63%
CCOc1ccc(-c2cc(C)[n+](CCN(CC)CC)c(-c3ccc(OCC)cc3)c2)cc1	24.6% (active)
CCCCCCN=C(CC)c1c(O)n(CCCC)c(=O)[nH]c1=O	-13.1%
COC(=O)N(c1ccc(OC)cc1)P1(=S)OCCC(C)O1 (stereo not given)	-1.86%
COc1ccc(Br)cc1CNCCc1cccc(Cl)c1	35.6% (active)
